The campaign covered roughly 1,100 compounds. About 760 (69%) were called active. No rule for the calls is given here. So high a share suggests a set chosen from earlier hits. This is one part of the list.
Test: M. tuberculosis growth inhibition, HTS (AID 1259417);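 also: bacteria grown with compound for 5 days at 37 °C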
Conditions: stronger effect = higher value, concentration not given here
[1] = M. tuberculosis DsRed fluorescence growth inhibition
[2] = M. tuberculosis growth inhibition

Row | SMILES | inhibition [1] | inhibition [2] [%]
1 | COc1ccc(OC)c(NC(=O)c2cc3cc(Cl)ccc3oc2=O)c1 | 12.1% (inactive) | 21.1
2 | Cc1c(CNC(=O)c2cnn3c2NC(c2ccc(Br)cc2)CC3C(F)(F)F)cnn1C (stereo unspecified) | 57.6% (active) | 17.9
3 | CSc1nsc(SCC(=O)N2CCN(c3ccccc3)CC2)n1 | 98.3% (active) | 98.7
4 | Cc1cc(Cl)ccc1NC(=O)CCc1ccc(S(=O)(=O)NC(C)C)cc1 | 94.8% (active) | 83.1
5 | COCCn1nnnc1C(c1cc2cc(OC)ccc2[nH]c1=O)N1CCC(Cc2ccccc2)CC1 (stereo unspecified) | 6.25% (inactive) | -12.1
6 | Cc1cc(OCc2nnc(SCC(=O)OC3CCCCC3)o2)ccc1Cl | 94% (active) | 94.6
7 | CCOC(=O)c1sc(NC(=O)c2c(F)c(F)c(F)c(F)c2F)c(C(=O)OCC)c1C | 93.8% (active) | 88.9
8 | COC(=O)COc1ccc2c(=O)c(-c3ccccc3Cl)c(C)oc2c1 | 74.9% (active) | 95.5
9 | c1ccc(-c2nc(NCC3CCCO3)c3ccccc3n2)nc1 (stereo unspecified) | 95.4% (active) | 94.9
10 | Cc1ccccc1C(=O)Nc1sc2c(c1C(=O)N1CCN(Cc3ccccc3)CC1)CCCCC2 | -0.558% (inactive) | -12.1
11 | Cc1ccc(CSCC(=O)Nc2ccccc2)cc1 | 3.53% (active) | 35.4
12 | COc1ccc(Cl)cc1NC(=O)C(C)N1CCN(C/C=C/c2ccccc2)CC1 (stereo unspecified) | -0.555% (inactive) | -22.8
13 | CNc1nc(N2CCc3ccccc32)ncc1F | 100% (active) | 99.7
14 | Cc1ccc(-c2nnc(NC(=O)c3ccc(Br)s3)o2)c(C)c1 | 83.8% (active) | 75.7
15 | O=C(Nc1cccc(Cl)c1)c1cc(Br)ccc1Cl | 76.3% (active) | 46.1
16 | CSCCC(NC(=O)c1cc([N+](=O)[O-])cc([N+](=O)[O-])c1)c1nc2ccccc2[nH]1 (stereo unspecified) | 51.9% (active) | 71.3
17 | Oc1ccc(CSc2ccccc2)c2cccnc12 | 29% (active) | 45.1
18 | CCOC(=O)Cn1cc(C#N)c2cccc(CC)c21 | 14.1% (active) | 56.3
19 | CC(=NNc1nc(C)c(C)s1)c1ccc(Br)cc1 | 96.2% (active) | 89.4
20 | CCOC(=O)Cn1cc(C=C(C#N)c2nc3ccc(OC)cc3[nH]2)c2ccccc21 | -3.18% (inactive) | 0.813
21 | CC(C)(C)c1ccc(C(=O)Nc2sc3c(c2C(=O)NCC2CCCO2)CCCC3)cc1 (stereo unspecified) | 12.8% (inactive) | -13.4
22 | CCN(CC)CCn1c(=N)n(CC(O)COc2ccc(Cl)cc2Cl)c2ccccc21 (stereo unspecified) | 100% (active) | 98

Row | SMILES | inhibition [1] | inhibition [2] [%]
23 | CCOC(=O)COc1cc2oc(=O)cc(CC)c2cc1Cl | 6.17% (inactive) | 26.9
24 | O=C1c2ccccc2C(=O)N1CCCCN(C(=O)c1cc([N+](=O)[O-])cc([N+](=O)[O-])c1)c1ccc(Cl)cc1 | 97.2% (active) | 92.5
25 | CCCCOc1ccc(S(=O)(=O)Nc2ccc(I)cc2)cc1 | -1.45% (inactive) | 17.1
26 | O=C(Nc1nnc(-c2cc(Cl)ccc2Cl)o1)c1ccccc1F | 59.5% (active) | 79.5
27 | CCOC(=O)c1c(NC(=O)c2ccccc2C)sc(C)c1-c1ccc(OC)c(OC)c1 | -3.52% (inactive) | -17.9
28 | Cc1cc(OCCn2ccnc2)ccc1Cl | 89.5% (active) | 90.8
29 | Cc1ccc(-c2nnc(SCC#CCOC(=O)c3ccco3)o2)cc1 | 35.7% (active) | 20.4
30 | C=CCn1c(=NC(=O)c2ccc([N+](=O)[O-])s2)sc2cc(S(N)(=O)=O)ccc21 | 59.9% (active) | 94.9
31 | COc1ccc(C2(CNC(=O)c3cc([N+](=O)[O-])cc([N+](=O)[O-])c3)CCCC2)cc1OC | 98.6% (active) | 94.9
32 | Cc1ccc(C)c(-c2nnc(NC(=O)C3CC3)o2)c1 | 51.8% (active) | 83.4
33 | O=C(OCC(=O)N1CCCCC1)c1cc2ccccc2cc1O | 47.8% (active) | 88.2
34 | CCOC(=O)C(C)Sc1nnc(NC(=O)c2ccc(C)c([N+](=O)[O-])c2)s1 (stereo unspecified) | -5.3% (inactive) | 0.339
35 | NC(=O)c1c(NC(=O)c2ccc(COc3ccccc3Cl)cc2)sc2c1CCCC2 | -7.68% (inactive) | -40
36 | O=C(Nc1nc2c(s1)CCCC2)c1ccc(Br)s1 | 42.7% (active) | 18.9
37 | Cc1ccc(C)c(-c2nnc(NC(=O)c3cc(Cl)sc3Cl)o2)c1 | 99.2% (active) | 96.3
38 | CC(C)(C)c1cc(Cl)ccc1OCCCCn1ccnc1 | 99.7% (active) | 99.7
39 | COC(=O)CN1C(c2cccc(Cl)c2)=Nc2ccc(Cl)cc2C1c1ccccc1 (stereo unspecified) | 10.1% (active) | 40.7
40 | COC(=O)c1ccc(OCC(=O)Nc2ccccc2F)cc1 | 14.1% (active) | 74.2
41 | CCN(CC)c1ccc(NC(=S)NCCc2ccc(OC)c(OC)c2)cc1 | 91.5% (active) | 100
42 | Cn1ccnc1C(O)c1cc(C(C)(C)C)c(O)c(C(C)(C)C)c1 (stereo unspecified) | 22.8% (inactive) | 28.3
43 | COC(=O)c1c(NC(=O)c2cc(OC)cc(OC)c2)sc2c1C(C(=O)OC)CC2 (stereo unspecified) | -0.558% (inactive) | -13.8
